# Bioassay records: PubChem, National Center for Advancing Translational Sciences (NCATS)
# GFP derepression: epigenetic modulators derepressing GFP locus in mouse cells | mouse C127i GFP locus derepression, cytometry, 30 h | Potency, µM (top dose mostly 46.1 µM), for the others: at the highest dose GFP derepression (activation) | 68,000 compounds, 0.09% hits; also: % of control where 0% means no effect
#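 Derepression screen: silenced CMV-GFP reporter in murine C127i cells, 30 h compound incubation at 37 C, washed cells imaged by laser-scanning cytometer to enumerate GFP-expressing objects of 20 to 120 um.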
# UbGFP stabilizer: ubiquitin-GFP accumulation via proteasome inhibition. Ubiquitin-GFP reporter cells, proteasome inhibition, GFP fluorescence; response scale: untreated = 0%, 10 µM MG-132 = 100%. Potency, µM (highest dose often 45.9 µM), for the others: top-dose activation (GFP accumulation), hits mostly activators. 67,000 tested, under 10 active; active = well fitted activation curve with a large enough effect, not every such curve was filed as active; inconclusive = small, poorly fitted or top-dose-only effect, or another doubt; inactive = no such curve, though single readings can be large or run the other way; also: potency is read from the fitted curve at half-maximal effect
#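 U2OS cells expressing ubiquitin(G76V)-GFP, seeded overnight in 0.5% FBS medium, then treated 4 hr at 37 C across 46 uM to 2.9 nM. GFP-positive cells counted by laser cytometry (488 ex/515 em); %activity scaled between basal and 10 uM MG-132.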
# p53ts 39C tox: p53ts cell cytotoxicity, nonpermissive temperature; H1299-p53A138V viability at 39C, ATP luminescence, 24 h; Potency, µM (highest dose often 46.1 µM), without a hit: top-dose activity change, negative = cell killing, most hits filed as cytotoxic; 130,000 compounds, 1.5% hits; AID 902; also: potency is read from the fitted curve at half-maximal effect; % is scaled to controls: 0 for no effect and ±100 for the full control effect; nearly all actives have a fitted effect of over 55% in size
# HBB splicing: alters splicing of the hemoglobin beta chain; 65,000 compounds, 0.06% hits; Potency, µM (series often up to 46.1 µM), inactives show top-dose activation, actives largely listed as activators; HBB splicing reporter cell assay, activation; EGFP reporter with mutant IVS2-654 intron; response scale: normalised to 500 nM splice-correcting PNA; also: potency is read from the fitted curve at half-maximal effect; 0% is about no effect
#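 Compounds were applied for 2 days to HeLa EGFP-654 cells, 500/well in Optimem with 2% FCS. The reporter's EGFP is disrupted by mis-splicing of beta-globin intron IVS2-654. Readout: summed well GFP fluorescence from 488 nm laser scanning; reference was 500 nM antisense […] 654 PNA.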
# p53ts 32C kill: cytotoxicity in p53ts cells at permissive temperature; H1299-p53A138V at 32C, ATP luminescence viability, 24 h; Potency, µM (highest dose often 46.1 µM), for inactives: top-dose activity change, negative = cytotoxicity, hits mostly cytotoxic; 130,000 compounds, 0.93% hits;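 also: potency is read from the fitted curve at half-maximal effect; 0% = DMSO and -100% = full killing by reference compound; nearly all actives have a fitted effect of over 55% in size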
#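 Viability by ATPlite luminescence after 24 h compound treatment (up to 46 uM) at the permissive 32C. Cells are H1299 carrying p53 A138V. Scale runs from DMSO basal to 100 uM tamoxifen as full kill; AC50 from Hill fits.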
# Imprint erasure: induces erasure of genomic imprints in mouse ES cells; AID 1948; mouse ES Peg3-LacZ reporter, beta-gal luminescence, 40 h; Potency, µM (doses to about 60.7 µM), for inactives: at the top dose activity change, positive = activation, actives largely listed as activators; 110,000 compounds, 0.02% hits; also: potency is read from the fitted curve at half-maximal effect
#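 Readout: BetaGlo luminescence (5 min, room temp) for LacZ from the normally silent maternal Peg3 allele in female Peg3LacZ-Neo ES cells. Cells 300/well, 40 h, 37C, 5% CO2. Data normalized per plate to negative controls.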
# The depositor's hits bear a star; ? = inconclusive; / = no result given; ! = not active in a repeat; [ ] = dose if it differs, or a comment. The list is not random: actives were taken first. Their share in the collection is about 1.6%. Unless noted, calls follow the shape of the dose curve; as a rule, active = well fitted curve in the direction sought with a large enough effect; inconclusive = small, poorly fitted or top-dose-only effect, or another doubt; inactive = no such curve, though single readings can be large; an effect the other way counts as inactive or inconclusive.
SMILES,GFP derepression,UbGFP stabilizer,p53ts 39C tox,HBB splicing,p53ts 32C kill,Imprint erasure
Cc1ccc(CNC(=O)c2ccc(NC(=O)c3nsc4ccccc34)cc2)cc1,/,/,-21%,/,-8%,-8%[10.9 µM]
CSCc1nnc(NC(=O)c2ccc(S(=O)(=O)N(CC(C)C)CC(C)C)cc2)o1,11%,-8%,13µM*,-1%,-4%,-24%
COC(=O)C(C(C)=O)C(=O)C(Cc1ccccc1)NC(=O)OCc1ccccc1 (stereo not given),/,/,6%[9.22 µM],1%[9.22 µM],-6%[9.22 µM],/
Cc1ccc(-n2ncc3c(NC4CCCC4)ncnc32)cc1,/,/,?,/,13µM*,-21%[10.9 µM]
C/C(=C\C(=O)c1ccc(C)o1)Nc1ccc2c(c1)OCO2,0%,-12%,1%,1%,-5%,-12%
Cn1c(=O)c2c(ncn2CN2CCN(Cn3cnc4c3c(=O)n(C)c(=O)n4C)CC2)n(C)c1=O,0%[9.22 µM],0%[9.17 µM],7%[9.22 µM],1%[9.22 µM],-2%[9.22 µM],-5%[10.9 µM]
CCCCNc1c(C(=O)OCC)c(C)nc2c1cnn2CC,0%,3%,16µM*!,0%[20.6 µM],37%,-15%
CC1=C(C(=O)OC2CCCCCC2)C(c2ccc(Cl)cc2)CC(=O)N1 (stereo not given),/,/,?,/,2%,-9%[10.9 µM]
COc1ccc(CNC(=O)Cn2nc(C)c3nn(-c4ccc(Cl)cc4)c(C)c3c2=O)cc1,/,/,-7%,/,11%,-3%[10.9 µM]
CCOc1ccc(NC(=O)c2ccccc2OC)cc1,0%,5%,4µM*,-4%,13µM*,-40%
c1ccc(-c2cccc(N3CCCC4(CCNCC4)C3)c2)cc1,0%[9.22 µM],-3%,13µM*,1%,-19%,/
O=c1cc(-c2ccccc2)[nH]c2ccc(Cl)cc12,/,/,/,/,/,-35%[97.3 µM]
Cc1cccc(Cn2ccn(Cc3ccc(Cl)cc3)c(=O)c2=O)c1,/,/,32µM*,/,?,8%[10.9 µM]
Cc1cc(C)c(OCC(=O)Nc2cccc(-c3nc4ncccc4o3)c2)c(Br)c1,/,/,-3%,/,-5%,-17%[10.9 µM]
CC1=C(c2ccc(F)cc2)S(=O)(=O)N=C1N1CCC(C(=O)NCCc2ccccc2)CC1,/,/,-11%,/,5%,11%[10.9 µM]
CSc1cccc(Nc2cc(C(=O)NCCc3ccc(Cl)cc3)c3ccccc3n2)c1,/,/,?,/,0%,-8%[10.9 µM]
CCCCCn1c(=N)n(CC(O)COc2cccc(C)c2)c2ccccc21 (stereo not given),/,/,10µM*,/,?,-16%[10.9 µM]
COC(=O)/C(=C1/Oc2cc(C)oc(=O)c2S1)C(F)(F)F,10µM*,/,5%,/,8%,/
CSc1ncc(Cl)c(C(=O)Nc2c(C(=O)Nc3cccc(Cl)c3)oc3ccccc23)n1,/,/,-5%,/,2%,-5%[10.9 µM]
COc1ccc(C2C(=O)c3ccccc3C2=O)cc1,/,/,13µM*,/,10µM*,-10%
CCc1nnc(NC(=O)c2ccc(S(=O)(=O)N(CC(C)C)CC(C)C)cc2)o1,4%,-5%,13µM*,-1%,-3%,-21%
CCc1ccc(OCC(=O)Nc2ncn[nH]2)c(Br)c1,/,/,1.6µM*,/,1.6µM*,-22%[10.9 µM]
Cc1ccc(Nc2ccc(N3CCN(C(=O)c4ccc([N+](=O)[O-])cc4)CC3)nn2)cc1,/,/,23%,/,4%,-11%[10.9 µM]
CC(=O)c1ccc(-c2cccc(-c3cc(=O)oc4ccc(C(C)(C)C)cc34)c2)cc1,/,/,/,/,/,-20%
CCOc1ccccc1N1CC(c2nc3ccccc3n2CCCOc2ccccc2OC)CC1=O (stereo not given),/,/,-22%,/,-17%,-8%[10.9 µM]
SMILES,GFP derepression,UbGFP stabilizer,p53ts 39C tox,HBB splicing,p53ts 32C kill,Imprint erasure
O=C(NCCc1ccccc1)C(=O)NCC(c1cccnc1)N1CCN(c2ccc(F)cc2)CC1 (stereo not given),/,/,20µM*,/,?,-19%[10.9 µM]
COc1cc(/C=C/C(=O)N2CCC=CC2=O)cc(OC)c1OC,/,/,?,/,3.2µM*,-35%
CC(CCc1nc2ccccc2s1)(c1ccc(O)cc1)c1ccc(O)cc1,1%[9.22 µM],3%[9.17 µM],-3%[9.22 µM],2%[9.22 µM],4%[9.22 µM],-6%[10.9 µM]
CCCCN(C)CC(O)Cn1cc(/C=C/C(=O)c2ccc(OCC)cc2)c2ccccc21 (stereo not given),/,/,5µM*,/,16µM*,-2%[10.9 µM]
COc1cccc(-c2ccc3c(N)c(C(=O)c4ccc(Br)cc4)sc3n2)c1,/,/,13µM*,/,?,-13%[10.9 µM]
Cc1ccc(S(=O)(=O)c2c(C)nn(C(C)(C)C)c2OC(=O)c2cccs2)cc1,2%,-3%,16µM*,0%,?,-30%
COc1cccc(-c2nccc(NCc3cccs3)n2)c1,-5%[9.22 µM],-4%,13µM*,-1%,?,-18%
COc1ccc(Cl)cc1NC(=O)c1ccc2c(c1)CCN2S(C)(=O)=O,/,/,-15%,/,-9%,-8%[10.9 µM]
CC(C)CCn1c(/C=C/c2ccccc2)nc2ccccc21,/,/,?,/,?,-6%[10.9 µM]
Cc1ccc(C)c(N(C)C(=O)c2cc3c(s2)-c2ccccc2OC3)c1,/,/,?,/,22%,-21%[10.9 µM]
COc1cc(C)c(S(=O)(=O)n2ccc(C)n2)cc1C,-3%,-1%,-9%,/,-6%,-10%
Cc1nnc(N2CCN(C(=O)Nc3cc(F)ccc3F)CC2)c2nn(-c3ccc(Cl)cc3)c(C)c12,/,/,13µM*,/,?,-10%[10.9 µM]
COc1ccc(-c2c(=O)n(OCc3ccccn3)c3ccccc3[n+]2[O-])cc1OC,-3%,-2%,14%,-1%,11%,-8%
Fc1ccc(-c2cn3cc(Cc4ccccc4)sc3n2)cc1,/,/,5µM*,/,2.2µM*,-24%[10.9 µM]
COc1cccc(OCc2nc3ccccc3n2C)c1,/,/,20µM*,/,?,-50%[10.9 µM]
COc1cccc(Nc2ncc3nc(-c4ccc(Cl)cc4)c(=O)n(CCC#N)c3n2)c1,1%[9.22 µM],?,9%,10µM*,-7%,/
Nc1ccc2oc(-c3ccccc3Br)nc2c1,/,/,13µM*,/,13µM*,-20%[10.9 µM]
COc1ccc(/C=C/C(=O)Nc2sc3c(c2C(N)=O)CCC(C)C3)cc1OC (stereo not given),/,/,4%,/,6%,29%[10.9 µM]
COc1ccc(-c2nnc(Nc3nc4c(OC)cccc4s3)o2)c(OC)c1,?,-1%,10µM*,-1%,?,-31%
O=C(Cn1c(=O)n(-c2ccccc2)c(=O)c2c3c(sc21)CCCC3)Nc1ccccc1,/,/,13µM*,/,?,6%[10.9 µM]
